The text below walks through data of PubChem BioAssay (NCI).

About 79,000 compounds went through this panel and 15% of them were active in at least one assay; those are over-represented in the sample as a whole. Values without a mark were called inactive. Calls of active or inactive are those of the source. Cut-off read from the data, not from the text of the source: active = growth inhibition above about 70%; inactive = the rest.

The assay is described as follows: NCI Yeast Anticancer Drug Screen. Data for the sgs1 mgt1 strain (AID 161).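 Note: 0% = growth of cultures given vehicle only.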 The conditions noted are these: S. cerevisiae sgs1 mgt1 strain, at 50.0 µM, hits give high values. On the procedure: Growth inhibition of yeast strains with defined genetic alterations is measured as a screen for potential anti-cancer activity. Selected strains with alterations in DNA damage repair or cell cycle control were exposed to compounds and growth inhibition was measured relative to vehicle treated controls. The strain used in this assay is sgs1 mgt1
Consider `CC(C)/C(=N\N=C(\c1ccccc1)C(C)C)c1ccccc1`, for which the growth inhibition was 3%. In the case of `O=C(Nc1ccc(C2=NCCN2)cc1)c1cncc(C(=O)Nc2ccc(C3=NCCN3)cc2)c1`, the growth inhibition is 16.4%. Take `Cc1c(C(=O)CC(=O)C(=O)Nc2cc(Cl)ccc2Cl)[n+](=O)c2ccccc2n1[O-]`: the growth inhibition is -40.2%.

Consider `CCOC(=O)CCCCCCCCCCCCC1C=CCC1` (stereo not given), for which the growth inhibition is -3.45%. The value for `CCN(CC)CCn1c(C(C)(C)C)nc2ccccc21` was -24.1%; that for `C=CC(C)(C)c1c2c(c(O)c3c(=O)c4ccc(O)c(O)c4oc13)C=CC(C)(C)O2` was 3.35%; that for `CCCc1cc(=O)n(CCCc2ccccc2)c(=O)[nH]1` was 13.4%. Turning to `O=c1oc2ccccc2c(O)c1C(c1cc(OCc2ccccc2)cc(OCc2ccccc2)c1)c1c(O)c2ccccc2oc1=O`, the growth inhibition is -2.1%. Consider `O=C(O)c1c(Br)c(Br)c(Br)c(Br)c1C(=O)Nc1ccc(Cl)c(Cl)c1`, for which the growth inhibition was -0.75%. For `CN(C)CCOC(=S)S`, the growth inhibition is -9.3%. On to `CC(=O)OCCSSCCOC(C)=O`, for which the growth inhibition was 13%. The value for `C=CC1(C)C(C)=C(C)C(C)=C1C` was -13.7%. For the compound `C/C(=N\Nc1cc(C)nc2cc3c(cc12)OCO3)c1cn(C)n(-c2ccccc2)c1=O`, the growth inhibition is 21.6%.

With `CCCNC(=O)Oc1ccccc1C(N)=O`, the growth inhibition is -4.4%. The value for `C=CCCCCCCCCC(=O)Nc1cc2c3c(c1)CCCN3CCC2` was 1.1%; that for `[Cu+2].[Cu+2].c1ccc2c(c1)-c1nc-2nc2[n-]c(nc3nc(nc4[n-]c(n1)c1ccccc41)-c1ccccc1-3)c1cc3c4nc5nc(nc6[n-]c(nc7nc(nc([n-]4)c3cc21)-c1ccccc1-7)c1ccccc61)-c1ccccc1-5` was 11.1%. The value for `COC1OC2COC(c3ccccc3)OC2C(N=[N+]=[N-])C1O` (stereo not given) was -4.9%; that for `CC(=O)NNc1nc(C)c(C(=O)NNC(=O)C(=O)Nc2c(C)cccc2C(C)(C)C)s1` was 13.2%; that for `CN1C(=O)N(c2ccccc2)C2(CCN(CC3COc4ccccc4O3)CC2)C1=O` (stereo not given) was 21.6%.

Take `Cc1ccc(CC2CC(=O)c3ccccc3C2=O)cc1` (stereo not given): the growth inhibition was -4.55%.

For `CC1C(OC(=O)CCl)CCC2C1(C)CCC1C2(C)CCC2(C)C3CC(C)(C)CCC3(C)CCC12C` (stereo not given), the growth inhibition is -1.85%. The value for `CC(=O)OC(C(=O)Nc1ncccn1)c1ccccc1` (stereo not given) was -5.65%; that for `O=C(Nc1ccc(S(=O)(=O)NC2CCCCC2)cc1)OC(c1ccccc1)c1ccccc1` was 18.2%.

With `CC1(C)OC(=O)CC2(C)OC12` (stereo not given), the growth inhibition was -11.2%. For `CC(=O)Nc1ccc(S(=O)(=O)N/N=C(\C)c2csc3ccccc23)cc1`, the growth inhibition is -19.9%.

Regarding `CCCN1CN(C(C(=O)N[C@@H]2C(=O)N3C(C(=O)O)=C(C)CSC23)c2ccc(O)cc2)CSC1=S` (stereo not given in full), the growth inhibition is 10.2%. For the compound `C=C(c1ccccc1)c1cccc2ccccc12`, the growth inhibition was -4.9%. Regarding `O=C(CC1Sc2ccccc2NC1=O)NNc1c(Cl)cc(Cl)cc1Cl` (stereo not given), the growth inhibition was 4%. On to `O=c1[nH]cc(C(F)(C(F)(F)F)C(F)(F)F)c(=O)[nH]1`, for which the growth inhibition is -24.6%.

`C/C(=N/NC(N)=S)c1ccc2ccccc2c1`: the growth inhibition was 43.8%. The value for `CCCCCCCC(CCCCCCC)(C(=O)OCC)C(=O)OCC` was 9.1%; that for `Cc1nc(C(=O)O)c2ccccc2n1` was -8.05%; that for `CCCCCCCCCCCCCCCC[N+](C)(C)CC#CCCl` was 48.6%. On to `NC(=S)NNC(=O)c1ccccc1`, for which the growth inhibition was -2.25%. `CN(C)CCSc1n[nH]c(=O)[nH]c1=O`: the growth inhibition was -7.35%. The same measure for `O=C(CC(O)(C(F)(F)F)C(F)(F)F)c1ccc(Br)cc1`: 5.45%. As for `CC(=O)OCC1OC(N=[N+]=[N-])C(OC(C)=O)C(OC(C)=O)C1OC1OC(COC(C)=O)C(OC(C)=O)C(OC(C)=O)C1OC(C)=O` (stereo not given), the growth inhibition is -16.2%. The value for `O=C(O)C1CCCCC1C(=O)Nc1cccc2ccccc12` (stereo not given) was -4.3%.

Consider `CCCCCCCCCCCOCCC1C(C(C)OCCN2CCCC2)OC2OC(C)(C)OC21` (stereo not given), for which the growth inhibition was 90.5% (active). Turning to `OCCCCN1CCCCC1`, the growth inhibition was -13.2%.
